MCF10A rerep: A quantitative high throughput screen for small molecules that induce DNA re-replication in MCF 10a normal breast cells; MCF 10A DNA re-replication, Hoechst nuclear intensity, 48 h; 350,000 tested, 2.9% active; Potency, µM (series often up to 46.1 µM), actives largely listed as activators; also: nearly all actives have a fitted effect of over 50% in size
BCR signal inh: qHTS Assay to Find Inhibitors of Chronic Active B-Cell Receptor Signaling. ABC-DLBCL IkBa-CBG/CBR reporter, luminescence ratio, 4 h. Potency, µM (doses to about 46.1 µM), hits mostly inhibitors. 340,000 tested, 0.05% active; active = well fitted inhibition curve with a large enough effect in the signal ratio, with a control signal flat, not every such curve was filed as active; inconclusive = small, poorly fitted or top-dose-only effect, or effect the other way, or a change in a side signal; the % refers to the signal ratio
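Compounds up to 46 uM were incubated four hours with TMD8 cells whose green CBG68 luciferase is fused to IkappaBalpha; red CBR luminescence normalised the signal, and concentration-effect curves were fitted to fusion, red and ratio data.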
TDP1 cell CPT: qHTS for Inhibitors of human tyrosyl-DNA phosphodiesterase 1 (TDP1): qHTS in cells in presence of CPT; chicken DT40 Tdp1-/-;hTDP1 cells + 20 nM CPT, ATP luminescence, 48 h; Potency, µM (doses to about 46.2 µM), actives largely listed as inhibitors; 420,000 tested, 12% active; also: nearly all actives have a fitted effect of over 55% in size
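Chicken DT40 Tdp1-/- cells complemented with human TDP1, 400 cells/well, exposed to compounds plus 20 nM camptothecin for at least 48 h at 37 C; viability read as ATP content by CellTiter-Glo luminescence.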
SW480 rerep: A quantitative high throughput screen for small molecules that induce DNA re-replication in SW480 colon adenocarcinoma cells | SW480 DNA re-replication, Hoechst DNA content imaging, 48 h | 340,000 tested, 1.8% active | Potency, µM (doses to about 46.1 µM), usual class: activators; also: nearly all actives have a fitted effect of over 55% in size
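First, 250 cells per well were seeded. Next, compound or vehicle (23 nL) was pinned in, plates sat 48 hr at 37 C. Finally Hoechst was added for 40 min before fluorescence scanning.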
IL-1B inflam inh: qHTS for Inhibitors of Inflammasome Signaling: IL-1-beta AlphaLISA Primary Screen. THP-1 LPS/ATP IL-1B secretion, AlphaLISA, 16 h; active compounds read low. activity change, % at 57.5 µM. 360,000 tested, 4.7% active; in the data active = activity change below about -50%; inconclusive = mostly about -30% to -49%
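Secreted IL-1B measured by AlphaLISA bead assay after 16 h compound exposure of THP-1 cells; compounds (final up to 57.5 uM) added 1 h before LPS (250 ng/mL) and ATP (1.25 mM) stimulation; lower signal means less secretion.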
DT40 TDP1 no CPT: qHTS for Inhibitors of human tyrosyl-DNA phosphodiesterase 1 (TDP1): qHTS in cells in absence of CPT | DT40 Tdp1-/- hTDP1 cells, no CPT, ATP luminescence, 48 h | Potency, µM (top dose mostly 46.2 µM), hits mostly inhibitors | 420,000 tested, 15% active; also: nearly all actives have a fitted effect of over 55% in size
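No-CPT arm: Tdp1-/-;hTDP1 DT40 cells (400/well) plus compounds, incubated ≥48 hr at 37 °C. Readout CellTiter-Glo luminescence.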
Each line names hits and unclear results; the compound was inactive in the other large screens; ! = not active in a repeat. Most compounds without a hit are left out; they make up all but 19% or so of the library. Unless noted, calls follow the shape of the dose curve; as a rule, active = well fitted curve in the direction sought with a large enough effect; inconclusive = small, poorly fitted or top-dose-only effect, or another doubt; inactive = no such curve, though single readings can be large; an effect the other way counts as inactive or inconclusive.

CCOc1ccc(-c2nc(C#N)c(NCCCOC)o2)cc1	TDP1 cell CPT 8.2µM, DT40 TDP1 no CPT 6.5µM (no result: MCF10A rerep, SW480 rerep, IL-1B inflam inh)
Cc1ccc(-c2c[n+](CC(=O)OCc3ccccc3)c3n2CCC3)cc1	MCF10A rerep inconclusive, SW480 rerep 9.2µM
COCCCNc1nc2ccccc2nc1NS(=O)(=O)c1ccc(Cl)cc1	TDP1 cell CPT inconclusive, DT40 TDP1 no CPT inconclusive
COc1ccc(OC)c(CCNC(=O)Cn2nc(C)c3c(C)n(-c4ccc(C)cc4)nc3c2=O)c1	IL-1B inflam inh -67.2, DT40 TDP1 no CPT 14.6µM
COCCn1c(=O)c(C)nc2cnc(Oc3ccc(OC)cc3)nc21	none (no result: MCF10A rerep, BCR signal inh, SW480 rerep, IL-1B inflam inh)
CCN(C(=O)c1ccc(Cl)cc1[N+](=O)[O-])c1ccccc1C	MCF10A rerep inconclusive, TDP1 cell CPT 16.4µM, DT40 TDP1 no CPT 14.6µM
COc1ccc(C=NNC(=S)NC23CC4CC(CC(C4)C2)C3)cc1OC	MCF10A rerep 9.2µM, TDP1 cell CPT inconclusive, SW480 rerep inconclusive, DT40 TDP1 no CPT inconclusive (no result: BCR signal inh)
CCOc1ccc(/C=C2/Sc3ccc(C(=O)N4CCOCC4)cc3N(C)C2=O)cc1OC	MCF10A rerep inconclusive, BCR signal inh inconclusive, TDP1 cell CPT inconclusive, SW480 rerep inconclusive, IL-1B inflam inh -62, DT40 TDP1 no CPT 16µM
O=C1c2cccc3cccc(c23)C(=O)N1CC1CCN(CC(O)COc2ccc3ccccc3c2)CC1 (stereo unspecified)	MCF10A rerep inconclusive, BCR signal inh inconclusive, TDP1 cell CPT 15µM, SW480 rerep inconclusive, IL-1B inflam inh -95, DT40 TDP1 no CPT 12µM
CC(NC(=O)C(=O)NCCN1CCN(C(=O)c2ccc([N+](=O)[O-])cc2)CC1)c1ccccc1 (stereo unspecified)	none
COc1ccc(C(=O)NC(=S)Nc2ccccc2N2CCOCC2)cc1[N+](=O)[O-]	MCF10A rerep inconclusive, BCR signal inh inconclusive, TDP1 cell CPT 16µM, DT40 TDP1 no CPT 16µM
CCOC(=O)Cc1csc2nc(-c3ccccc3)nn12	BCR signal inh inconclusive, DT40 TDP1 no CPT inconclusive
COc1ccccc1N(CC(=O)N1CCCCC1C)S(=O)(=O)c1ccc(Cl)cc1 (stereo unspecified)	TDP1 cell CPT inconclusive, DT40 TDP1 no CPT inconclusive (no result: MCF10A rerep, BCR signal inh, SW480 rerep)
Cc1nnc2c3ccccc3nc(Nc3ccc(F)cc3Cl)n12	none (no result: MCF10A rerep, BCR signal inh, SW480 rerep, IL-1B inflam inh)
CC(C)c1ccc(OCc2cc(=O)n3c(-c4ccccc4)csc3n2)cc1	TDP1 cell CPT inconclusive, DT40 TDP1 no CPT 25.9µM (no result: MCF10A rerep, BCR signal inh, SW480 rerep, IL-1B inflam inh)
CNC(=S)/N=C(\Nc1ccc(C)cc1)c1ccccc1	DT40 TDP1 no CPT inconclusive (no result: IL-1B inflam inh)
COc1ccc(NS(=O)(=O)c2cc(NC(=O)Cc3cccs3)ccc2C)cc1	MCF10A rerep 16µM, SW480 rerep inconclusive
CCOC(=O)C1(C)NC(c2cccc(C)c2)C2C(=O)N(c3ccccc3)C(=O)C21 (stereo unspecified)	none
NC1=NC[C@H](Cc2ccc(O)cc2)N1CCCCC1CCCCC1	MCF10A rerep inconclusive, BCR signal inh inconclusive, TDP1 cell CPT 4.6µM, IL-1B inflam inh -58, DT40 TDP1 no CPT 2.6µM
COc1cc(CN2CCN(Cc3ccc(C(F)(F)F)cc3)CC2)cc(OC)c1OC	TDP1 cell CPT 23µM, DT40 TDP1 no CPT 21µM
CC[C@]12C(=O)N(C)C[C@H]([C@@H]3C(=O)N(Cc4ccccc4)C(=O)[C@@H]31)N2C(=O)c1ccc(F)cc1	none (no result: BCR signal inh)
COc1ccc(N2CCN(C(CNC(=O)C(=O)NCc3ccc(C)cc3)c3cccnc3)CC2)cc1 (stereo unspecified)	TDP1 cell CPT 8.2µM, DT40 TDP1 no CPT 7.31µM (no result: MCF10A rerep, BCR signal inh, SW480 rerep, IL-1B inflam inh)
NS(=O)(=O)c1ccc(NC(=O)/C=C/c2cccs2)cc1	SW480 rerep 23µM
O=C(N/N=C/c1ccc([N+](=O)[O-])cc1)c1cc(C2CC2)nc2ccccc12	MCF10A rerep inconclusive, TDP1 cell CPT 9.2µM, SW480 rerep inconclusive, DT40 TDP1 no CPT 7.31µM
CCN(C(=O)c1cc2c(s1)-c1c(C)cccc1OC2)c1ccccc1F	TDP1 cell CPT 20.6µM, DT40 TDP1 no CPT 20.6µM (no result: MCF10A rerep, BCR signal inh, SW480 rerep, IL-1B inflam inh)
CC(Sc1nnc(Cn2c(=O)sc3ccccc32)n1C)c1ccccc1 (stereo unspecified)	TDP1 cell CPT inconclusive
Cc1ccc(CNC(=O)c2cc3cc(Br)ccc3oc2=N)cc1	none
CN1CCN(c2ccc(S(=O)(=O)N3CCCCC3)cc2NC(=O)COc2cccc(Cl)c2)CC1	MCF10A rerep inconclusive, TDP1 cell CPT inconclusive, SW480 rerep inconclusive, IL-1B inflam inh -52.3, DT40 TDP1 no CPT inconclusive
CC(C)OC(=O)Nc1ccc2c(c1)N(C(=O)CCN(C)C)c1ccccc1CC2	SW480 rerep inconclusive
O=C(CC(NC(=O)c1ccccc1)c1ccccc1)OCc1nc(-c2cccc(Cl)c2)no1 (stereo unspecified)	none (no result: MCF10A rerep, BCR signal inh, SW480 rerep, IL-1B inflam inh)
Cc1cnc(CNC(=O)c2c3n(c(C)cc2=O)-c2ccccc2SC(c2ccsc2)C3)cn1 (stereo unspecified)	none (no result: MCF10A rerep, BCR signal inh, SW480 rerep, IL-1B inflam inh)
Cc1ccc2nc(/C(C#N)=C/c3ccccc3C(=O)O)[nH]c2c1	MCF10A rerep inconclusive, BCR signal inh inconclusive
CCN(CC)S(=O)(=O)c1cc(NC(=O)c2cc(-c3ccccn3)nc3ccccc23)ccc1C	MCF10A rerep inconclusive, TDP1 cell CPT 23µM, DT40 TDP1 no CPT 15µM
COC(=O)CSc1nnc2n(C3CCCCC3)c(=O)c3c4c(sc3n12)CCCC4	TDP1 cell CPT 29µM, SW480 rerep inconclusive, IL-1B inflam inh inconclusive, DT40 TDP1 no CPT inconclusive
CCN(CC)S(=O)(=O)c1ccc(NC(=O)c2cccs2)cc1	BCR signal inh inconclusive, IL-1B inflam inh -52, DT40 TDP1 no CPT inconclusive
